Source: PubChem BioAssay (Tox21)
Records with an inconclusive call do not appear. Calls of active or inactive are those of the source. Calls come from the whole dose curve; as a rule, active = well fitted curve in the direction sought with a large enough effect in the repeat runs; inconclusive = weak or mixed curves; inactive = no such curve, though single readings can be large; an effect the other way counts as inactive or inconclusive.

Experiments:
[1] = qHTS RealTime-Glo MT Cell Viability Assay in HepG2 cells - 24 hour (AID 1224867); note: nearly all actives have a fitted effect of over 50% in size
Outline: (§1)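 HepG2 cells were seeded at 600 cells/well together with NanoLuc luciferase and a cell-permeant prosubstrate, preincubated 5 h at 37 C/5% CO2, then pin-dosed with compounds in DMSO. Nonlytic luminescence from viable cells was read at each time point.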

[2] = qHTS RealTime-Glo MT Cell Viability Assay in HEK293 cells - 32 hour (AID 1224868); note: top concentration of the series differs between compounds; nearly all actives have a fitted effect of over 50% in size
Outline: (§2)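 HEK293 cells were seeded at 600 cells/well together with NanoLuc luciferase and cell-permeant prosubstrate, preincubated 5 h at 37 C/5% CO2, then given compound in DMSO by pintool. Luminescence from viable-cell prosubstrate reduction was read repeatedly over 40 h.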

[3] = A CellTox Green Cytotoxicity Assay to monitor cytotoxicity in HEK293 cells - 0 hour (AID 1224869); note: nearly all actives have a fitted effect of over 50% in size
Outline: (§3)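 Nonlytic real-time cytotoxicity: HEK293 + CellTox Green reagent plated, 5 h preincubation, pintool compound addition (23 nL in DMSO), 37 C for 40 h, fluorescence measured at successive time points.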

[4] = qHTS RealTime-Glo MT Cell Viability Assay in HepG2 cells - 40 hour (AID 1224870); note: nearly all actives have a fitted effect of over 50% in size
Outline: (§4)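 HepG2 cells mixed with RealTime-Glo MT reagents (NanoLuc plus cell-permeant prosubstrate) were seeded at 600 cells/well, incubated 5 h at 37 C/5% CO2, then pinned with compounds in DMSO; nonlytic luminescence tracked viability during 40 h treatment.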

[5] = A CellTox Green Cytotoxicity Assay to monitor cytotoxicity in HEK293 cells - 40 hour (AID 1224871); note: nearly all actives have a fitted effect of over 45% in size
Outline: as §3

[6] = qHTS RealTime-Glo MT Cell Viability Assay in HEK293 cells - 16 hour (AID 1224872)
Outline: as §2

[7] = qHTS RealTime-Glo MT Cell Viability Assay in HepG2 cells - 8 hour (AID 1224873); note: nearly all actives have a fitted effect of over 55% in size
Outline: as §4

[8] = qHTS RealTime-Glo MT Cell Viability Assay in HEK293 cells - 40 hour (AID 1224874); conditions: RealTime-Glo luminescence, active compounds read low; note: nearly all actives have a fitted effect of over 50% in size
Outline: (§5)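 Cells were seeded together with NanoLuc luciferase and a prosubstrate that viable cells reduce to a luciferase substrate. After a 5 h incubation at 37 C/5% CO2, compounds were added and luminescence was measured repeatedly during 40 h of treatment.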

[9] = A CellTox Green Cytotoxicity Assay to monitor cytotoxicity in HEK293 cells - 24 hour (AID 1224875); note: series mostly up to about 77 µM; nearly all actives have a fitted effect of over 45% in size
Outline: as §3

[10] = A CellTox Green Cytotoxicity Assay to monitor cytotoxicity in HepG2 cells - 16 hour (AID 1224876); note: nearly all actives have a fitted effect of over 45% in size
Outline: (§6)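 Read-out is fluorescence of a cyanine dye excluded from live cells that stains DNA of dead HepG2 cells, with signal proportional to cytotoxicity. Plates were read at 0, 8, 16, 24, 32 and 40 h after compound addition.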

[11] = qHTS RealTime-Glo MT Cell Viability Assay in HepG2 cells - 32 hour (AID 1224877); note: nearly all actives have a fitted effect of over 55% in size
Outline: as §1

[12] = A CellTox Green Cytotoxicity Assay to monitor cytotoxicity in HepG2 cells - 24 hour (AID 1224878); note: nearly all actives have a fitted effect of over 45% in size
Outline: as §6

[13] = A CellTox Green Cytotoxicity Assay to monitor cytotoxicity in HepG2 cells - 40 hour (AID 1224879); note: nearly all actives have a fitted effect of over 40% in size
Outline: as §6

[14] = qHTS RealTime-Glo MT Cell Viability Assay in HEK293 cells - 0 hour (AID 1224880)
Outline: as §5

[15] = A CellTox Green Cytotoxicity Assay to monitor cytotoxicity in HEK293 cells - 32 hour (AID 1224881); note: nearly all actives have a fitted effect of over 40% in size
Outline: as §3

[16] = A CellTox Green Cytotoxicity Assay to monitor cytotoxicity in HepG2 cells - 0 hour (AID 1224882); note: nearly all actives have a fitted effect of over 35% in size
Outline: as §6

[17] = A CellTox Green Cytotoxicity Assay to monitor cytotoxicity in HepG2 cells - 32 hour (AID 1224883); note: nearly all actives have a fitted effect of over 50% in size
Outline: as §6

[18] = qHTS RealTime-Glo MT Cell Viability Assay in HepG2 cells - 16 hour (AID 1224885); note: nearly all actives have a fitted effect of over 50% in size
Outline: as §1

[19] = qHTS RealTime-Glo MT Cell Viability Assay in HEK293 cells - 24 hour (AID 1224886)
Outline: as §2

[20] = A CellTox Green Cytotoxicity Assay to monitor cytotoxicity in HEK293 cells - 8 hour (AID 1224884); note: nearly all actives have a fitted effect of over 35% in size
Outline: as §3
% is set by controls: 0 for no effect and ±100 for the full control effect.

N=C(N)S(=O)O
inactive: outcome [1] | outcome [2] | outcome [3] | outcome [4] | Potency [5] | outcome [6] | outcome [7] | max response [8] 11.7% | Potency [9] | Potency [10] | outcome [11] | Potency [12] | Potency [13] | Potency [14] | Potency [15] | Potency [16] | Potency [17] | outcome [18] | outcome [19]

O=C(O)Cc1ccccc1Oc1ccc(Cl)cc1Cl
inactive: outcome [1] | outcome [2] | outcome [3] | outcome [4] | Potency [5] | outcome [6] | outcome [7] | max response [8] 4.29% | Potency [9] | Potency [10] | outcome [11] | Potency [12] | Potency [13] | Potency [14] | Potency [15] | Potency [16] | Potency [17] | Potency [20] | outcome [18] | outcome [19]

CC(C)=CCC/C(C)=C\C#N
inactive: outcome [1] | outcome [2] | outcome [3] | outcome [4] | Potency [5] | outcome [6] | outcome [7] | max response [8] 15.8% | Potency [9] | Potency [10] | outcome [11] | Potency [12] | Potency [13] | Potency [14] | Potency [15] | Potency [16] | Potency [17] | Potency [20] | outcome [18] | outcome [19]

COc1ccccc1N1CCN(CC(O)COc2cc(OC)c(OC)c(OC)c2)CC1 (stereo not given)
inactive: outcome [1] | outcome [2] | outcome [3] | outcome [4] | Potency [5] | outcome [6] | outcome [7] | max response [8] 4.13% | Potency [9] | Potency [10] | outcome [11] | Potency [12] | Potency [13] | Potency [14] | Potency [15] | Potency [17] | Potency [20] | outcome [18] | outcome [19]

O=c1[nH]c(=O)c2cn[nH]c2[nH]1
inactive: outcome [1] | outcome [2] | outcome [3] | outcome [4] | Potency [5] | outcome [6] | outcome [7] | max response [8] -0.927% | Potency [9] | Potency [10] | outcome [11] | Potency [12] | Potency [13] | Potency [14] | Potency [15] | Potency [16] | Potency [17] | Potency [20] | outcome [18] | outcome [19]

CCCCN=C(N)N=C(N)N
inactive: outcome [1] | outcome [2] | outcome [3] | outcome [4] | Potency [5] | outcome [6] | outcome [7] | max response [8] -14.6% | Potency [9] | Potency [10] | outcome [11] | Potency [12] | Potency [13] | Potency [14] | Potency [15] | Potency [16] | Potency [17] | Potency [20] | outcome [18] | outcome [19]

C/C=C(\C)C=O
inactive: outcome [1] | outcome [2] | outcome [3] | outcome [4] | Potency [5] | outcome [6] | outcome [7] | max response [8] 8.23% | Potency [9] | Potency [10] | outcome [11] | Potency [12] | Potency [13] | Potency [14] | Potency [15] | Potency [16] | Potency [20] | outcome [18] | outcome [19]

CO/N=C(\C(=O)O)c1csc(NC(=O)CCl)n1
inactive: outcome [1] | outcome [2] | outcome [3] | outcome [4] | Potency [5] | outcome [6] | outcome [7] | max response [8] 0.384% | Potency [9] | Potency [10] | outcome [11] | Potency [12] | Potency [13] | Potency [14] | Potency [15] | Potency [17] | Potency [20] | outcome [18] | outcome [19]

CC(C)(O)CCCC1=CCC(C=O)CC1 (stereo not given)
inactive: outcome [1] | outcome [2] | outcome [3] | outcome [4] | Potency [5] | outcome [6] | outcome [7] | max response [8] -16% | Potency [9] | Potency [10] | outcome [11] | Potency [12] | Potency [13] | Potency [14] | Potency [15] | Potency [16] | Potency [20] | outcome [18] | outcome [19]

C[C@H]1COc2c(C3(N)CC3)c(F)cc3c(=O)c(C(=O)O)cn1c23
inactive: outcome [1] | outcome [2] | outcome [3] | outcome [4] | Potency [5] | outcome [6] | outcome [7] | max response [8] 1.9% | Potency [9] | Potency [10] | outcome [11] | Potency [12] | Potency [13] | Potency [14] | Potency [15] | Potency [16] | Potency [17] | Potency [20] | outcome [18] | outcome [19]

CC(C)C(=O)Nc1cccc(C2CN3CCSC3=N2)c1 (stereo not given)
inactive: outcome [1] | outcome [2] | outcome [3] | outcome [4] | Potency [5] | outcome [6] | outcome [7] | max response [8] 0.0338% | Potency [9] | Potency [10] | outcome [11] | Potency [12] | Potency [13] | Potency [14] | Potency [15] | Potency [16] | Potency [17] | Potency [20] | outcome [18] | outcome [19]

CC(C)(C)C(=O)CCc1ccc(Cl)cc1
inactive: outcome [1] | outcome [2] | outcome [3] | outcome [4] | Potency [5] | outcome [6] | outcome [7] | max response [8] 1.49% | Potency [9] | Potency [10] | outcome [11] | Potency [12] | Potency [13] | Potency [14] | Potency [15] | Potency [17] | Potency [20]

CC[N+](C)(CC)CC
inactive: outcome [1] | outcome [2] | outcome [3] | outcome [4] | Potency [5] | outcome [6] | outcome [7] | max response [8] 13.2% | Potency [9] | Potency [10] | outcome [11] | Potency [12] | Potency [13] | Potency [14] | Potency [15] | Potency [16] | Potency [17] | Potency [20] | outcome [18]

C=CCCCCCCCCCCCCCC
inactive: activity change, negative = cytotoxicity [1] 0.31% [at 15.8 µM] | activity change, negative = cytotoxic [2] -0.171% [at 15.8 µM] | cytotoxicity [3] -0.258% [at 15.8 µM] | activity change, negative = cytotoxic [4] -8.43% [at 15.8 µM] | cytotoxicity increase [5] 0.351% [at 15.8 µM] | activity change, negative = cytotoxicity [6] -2.4% [at 15.8 µM] | viability change, negative = cytotoxic [7] 2.93% [at 15.8 µM] | max response [8] 0.625% | activity change [9] -0.0594% [at 15.8 µM, active compounds read high] | cytotoxicity increase [10] 2.79% [at 15.8 µM] | activity change, negative = cytotoxic [11] -5.43% [at 15.8 µM] | cytotoxicity [12] 1.07% [at 15.8 µM] | cytotoxicity increase [13] -1.48% [at 15.8 µM] | activity change, negative = cytotoxicity [14] -0.897% [at 15.8 µM] | cytotoxicity increase [15] -0.422% [at 15.8 µM] | cytotoxicity [16] 7.56% [at 15.8 µM] | cytotoxicity increase [20] 2.81% [at 15.8 µM] | activity change, negative = cytotoxic [18] -0.802% [at 15.8 µM] | activity change, negative = cytotoxicity [19] -1.45% [at 15.8 µM]
